Data as given in PubChem BioAssay AID504725 (Broad Institute, 2011).
Results with a measured potency or affinity are listed apart. Calls of active or inactive are those of the source. The rule behind the calls is not given here.

molecular target: KSHV LANA C-terminal domain (residues 932-1162) binding to LBS DNA (UniProt O40947); test: inhibitors of C-LANA binding to LBS DNA, dose response, biochemical, fluorescence polarization, cherry-picked samples (AID 504725); conditions: MBP-C-LANA / FAM-LBS DNA fluorescence polarization, percent change from plate compound-well median; series mostly up to 35 µM

outcome, inactive:
CCCCn1c(NS(=O)(=O)c2ccc(C)cc2)c(S(=O)(=O)c2ccccc2)c2nc3ccccc3nc21, CC(C)[C@H](NC(=O)c1ccccc1F)C(=O)NC1CCCCCCC1, CSc1nc(SC(C)C(=O)O)c2c3c(sc2n1)COC(C)(C)C3 (stereo not drawn), Cn1c(=O)c2c(nc(N/N=C/c3ccc(OC(=O)c4ccco4)cc3)n2Cc2ccc(F)cc2)n(C)c1=O, Cc1cccc(-c2nsc(SCC(=O)Nc3nccs3)n2)c1, O=C(N/N=C/c1ccc(N2CCOCC2)cc1)c1ccccn1, CCCc1nc(SC)[nH]c(=O)c1C, COc1cccc(NC(=O)CN(C)CC(=O)NCc2ccco2)c1, COc1cc2c(cc1OC)CN(C(=O)c1ccc(S(=O)(=O)N3CCCC3)cc1)CC2, COc1ccc(NC(=O)COC(=O)c2c(-c3ccccc3)noc2C)cc1, COc1ccc(C)cc1NC(=O)C(OC(=O)c1cnccn1)c1ccccc1 (stereo not drawn), Cc1ccc(NC(=O)CN2C(=O)N/C(=C/c3cc(C)n(-c4ccc(C(=O)O)cc4)c3C)C2=O)cc1, CCC(C)[C@H](NC(=O)[C@@H]1Cc2ccccc2CN1)C(=O)Nc1ccc2c(c1)OCO2 (stereo partly drawn), Nc1nnc(CC(=O)N/N=C/c2cc([N+](=O)[O-])cc(Br)c2O)s1, COc1cccc(OCCNc2ccc([N+](=O)[O-])cn2)c1, COc1ccc(/C=C/c2cc(C(F)(F)F)[nH]c(=O)n2)cc1OC, Cc1cccc(Nc2nc(N)c([N+](=O)[O-])c(NCc3ccccc3)n2)c1, Nc1nc(-c2ccc(C(=O)O)cc2)cs1, CCOC(=O)CN1NC2(CCCCCC2)NC1=S, C=CCOC(=O)C1=C[C@H](c2csc3ccccc23)C[C@H](OCc2ccc(CO)cc2)O1, Cc1ccc(OCC(=O)O/N=C(\N)Cc2ccc([N+](=O)[O-])cc2)cc1C, Cc1cc2nc(SCCN3CCOCC3)[nH]c2cc1C, COC(=O)c1sc(C(F)(F)F)c(-c2ccccc2)c1S(=O)(=O)N1CCOCC1, Cc1c(C#N)c(=O)c(-[n+]2ccccc2)c([S-])n1-c1ccc(Cl)cc1, Cc1nnc2sc(-c3csc4c3CCCC4)nn12, O=C(NC1CCCCC1)c1cc([N+](=O)[O-])ccc1N1CCOCC1, COc1cc(CN2CC(=O)N(c3cc(Cl)ccc3C)C2=S)cc(OC)c1OC, CCCc1nc(NCc2ccccn2)c2nnn(Cc3ccccc3F)c2n1, COc1cccc(NC(=O)N(CCN(C)C)C(C)c2cccnc2)c1 (stereo not drawn), NC(=S)N/N=C/c1cn(CCC(=O)O)nc1-c1cccc(Br)c1, COc1ccc(CC(=O)O/N=C(\N)c2ccc(OC)cc2)cc1, COc1ccc2[nH]c3c(C)c4cc[n+](C)cc4c(C)c3c2c1, Cc1[nH][nH]c(=O)c1C(c1ccc(-c2ccc(Cl)c(C(=O)O)c2)o1)c1c(C)[nH][nH]c1=O, O=C(CC1CCCC1)N1CCN(S(=O)(=O)c2ccccc2)CC1, CS(=O)(=O)c1cccc(C(=O)Oc2ccccc2)c1, Cc1ccc(S(=O)(=O)Nc2ccc(Br)cc2C(NCC(=O)O)c2ccccc2)cc1 (stereo not drawn), CCN(CC(=O)Nc1c(F)cccc1F)C(=O)CCCc1cccs1, N#C/C(=C\c1ccc(-c2ccccc2[N+](=O)[O-])o1)C(N)=O
